Experimental data: publication PMC7819943, “Rice protein-binding microarrays: a tool to detect cis-acting elements near promoter regions in rice”
Whole data set: some 39,000 sequences, median “fluorescence intensity (a.u.)” near 4,300, cut for the highest 2% near 39,000. Only a selection was taken, and the highest values are over-represented in it overall.

These sequences were tested against T1, OsSMF1 (Oryza sativa, UniProt Q6ZLB0 1-436) (assay: protein-binding microarray (RPBM); PBS, 2% BSA, 51.3 ng/ul salmon testes DNA, 50 uM zinc acetate, 200 nM TF, 25 C, 1 h; high values mean tight binding). Settings: protein: recombinant; tags: N-terminal polyhistidine and DsRed monomer fusion (pET32a); chain copies: 2; label: CyDye5-dUTP incorporated in the synthesized complementary strand; 3' TTTTT single-stranded linker to array surface; dsDNA, one strand shown.
T1 sequence: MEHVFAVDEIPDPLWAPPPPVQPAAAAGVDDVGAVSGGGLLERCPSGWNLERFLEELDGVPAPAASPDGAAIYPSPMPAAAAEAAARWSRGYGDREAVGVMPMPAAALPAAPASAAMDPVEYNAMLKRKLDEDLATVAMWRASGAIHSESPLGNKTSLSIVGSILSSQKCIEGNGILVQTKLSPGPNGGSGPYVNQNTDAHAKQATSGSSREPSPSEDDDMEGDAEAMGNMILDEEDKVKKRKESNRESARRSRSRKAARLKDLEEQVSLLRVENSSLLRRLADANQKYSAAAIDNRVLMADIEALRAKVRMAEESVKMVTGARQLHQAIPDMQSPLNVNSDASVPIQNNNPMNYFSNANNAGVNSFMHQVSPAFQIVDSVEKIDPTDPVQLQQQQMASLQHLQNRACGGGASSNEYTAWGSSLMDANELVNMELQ
In short: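 Binding signal is reported as fluorescence intensity per feature (arbitrary units) from an Axon 4000B scanner. Incubation used 200 nM of each Ni–NTA-purified, N-terminally polyhistidine- and DsRed-fused transcription factor from E. coli BL21-CodonPlus on a double-stranded custom Agilent array for 1 h at 25 °C, with 50 µM zinc acetate in the buffer, followed by washing.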

Sequence	binding signal
CCATCCCATGGTGGGCCGGTTAGTTCTGTTCCTGGGCCATCGGAGTCACCTAGTGCAG	64400 fluorescence intensity (a.u.)
GAGCGCTGCGTGCGCGCGCGTCCGCGGCCACGCCATCCGCCGGAGTCACCTAGTGCAG	4600 fluorescence intensity (a.u.)
CTTCGGCCTTAGCTCCAAATCCGATGTAAATTTACCAAATCGGAGTCACCTAGTGCAG	61700 fluorescence intensity (a.u.)
CCCGCCGCGCCGCGTCCCGGCCACCGCGCCGCCCGCCGCGCGGAGTCACCTAGTGCAG	4250 fluorescence intensity (a.u.)
TCCTCCTCTCCTCCACACATCCAGGCAGGCAACACAAGAACGGAGTCACCTAGTGCAG	41800 fluorescence intensity (a.u.)
CAAATACTAAATGATTTCAAATGAAAACGTCATCAACAACCGGAGTCACCTAGTGCAG	3560 fluorescence intensity (a.u.)
CACCTGCAGCTGCCACGTCAGAGCCACGTCGGATTCCAACCGGAGTCACCTAGTGCAG	40800 fluorescence intensity (a.u.)
AAAACACAGGAATGGTCGTTTGATTGGAGCGCAGGAGAAACGGAGTCACCTAGTGCAG	64900 fluorescence intensity (a.u.)
GTCTCCGATGCCCCGATGCCGCCGCGTCGCTGGCCTGATTCGGAGTCACCTAGTGCAG	3390 fluorescence intensity (a.u.)
ATGCTAACCAACTAAAATACTTTTCCATGTACCTTACAAGCGGAGTCACCTAGTGCAG	60000 fluorescence intensity (a.u.)
TTTTAGCCTCCTTTTGGTTAATCTTTGTTTGATCCAAGAACGGAGTCACCTAGTGCAG	10200 fluorescence intensity (a.u.)
CATATATATCTGACTAAAACGGTATATGTTGCACGTAGTGCGGAGTCACCTAGTGCAG	3360 fluorescence intensity (a.u.)
GACAGATGTGCTGAGTGCTGACGTGGTTAAACTAACCTCGCGGAGTCACCTAGTGCAG	16100 fluorescence intensity (a.u.)
CATTTCCAAATTACATGTATGAATCCAACCAAAACTTTTCCGGAGTCACCTAGTGCAG	17200 fluorescence intensity (a.u.)
GTGGAAAAGCCAAAGGCAAAGGCAAACCACGCGTCTCTCTCGGAGTCACCTAGTGCAG	17400 fluorescence intensity (a.u.)
CCCCTACTATTTTCTAGGCTAGGAAGCGTGCGATCTTTTCCGGAGTCACCTAGTGCAG	3240 fluorescence intensity (a.u.)
TGTGTTCCCTTTCGGTACGTTGTATTTCGACCCTGACGTTCGGAGTCACCTAGTGCAG	42700 fluorescence intensity (a.u.)
TATCAAAATCCACTGCAACATTTAATACATACATAGTGAACGGAGTCACCTAGTGCAG	21300 fluorescence intensity (a.u.)
GCATAAATGATGTGTTTCTGAATCCAATTACACACATGATCGGAGTCACCTAGTGCAG	5020 fluorescence intensity (a.u.)
TGTTGTGCTGGTTGGTTCCAGATCTAACAGTGACAGTGCGCGGAGTCACCTAGTGCAG	4380 fluorescence intensity (a.u.)
GGTCCCTCAGCGGTTTTGGCTGACGTGGCGCATACGTGGCCGGAGTCACCTAGTGCAG	51700 fluorescence intensity (a.u.)

Sequence	binding signal
AATATGAACTGATAGGATTTGTTTTCACACCATACCAAACCGGAGTCACCTAGTGCAG	59700 fluorescence intensity (a.u.)
ACGTTTACTCCCAGTACACACAAGACACTACTAGCTTAGACGGAGTCACCTAGTGCAG	3420 fluorescence intensity (a.u.)
CTAGACGCCGGCGACGACGAGGGTGGTTGGGTTGTGGATACGGAGTCACCTAGTGCAG	3740 fluorescence intensity (a.u.)
CAAATTTTAATCCTAGAAAAGCTTATATTTGAAGGAGAAGCGGAGTCACCTAGTGCAG	31100 fluorescence intensity (a.u.)
TGTGGGGTCCACGTAATGCCACGTCAGCGCAACCTAGGAACGGAGTCACCTAGTGCAG	37100 fluorescence intensity (a.u.)
TGCGGACTACGTCAAGCTGACGTCATCTCCGACCCGACCTCGGAGTCACCTAGTGCAG	54000 fluorescence intensity (a.u.)
CAGAGTTCCGTTCTGAATTTCTGGTGAGTCATCTGCTGAACGGAGTCACCTAGTGCAG	8920 fluorescence intensity (a.u.)
TGATTTTGTTTTAATACATGCAATCTTTCGATCCAATGGCCGGAGTCACCTAGTGCAG	24000 fluorescence intensity (a.u.)
AAGATAAATGGTTAAACCTTATATGTGAAACCAGAGAAAACGGAGTCACCTAGTGCAG	21100 fluorescence intensity (a.u.)
GAGGGGATGACGGTGGTCTCGGCAGCGGATGACGGCGGCGCGGAGTCACCTAGTGCAG	4490 fluorescence intensity (a.u.)
TTATATTTTAATTAAAACTATTATAATACACAATACGTCACGGAGTCACCTAGTGCAG	7060 fluorescence intensity (a.u.)
CACAGTGCACGCACGCAGCTACAAAGATGTCGTACGACCACGGAGTCACCTAGTGCAG	3260 fluorescence intensity (a.u.)
TTTATGGATAGAAGATGCACCGGCCAGGTCATGAAGATCACGGAGTCACCTAGTGCAG	4050 fluorescence intensity (a.u.)
AGGGTTATAATTAGATGGGTAGTGGAGGTAGGTAAGAAAACGGAGTCACCTAGTGCAG	4130 fluorescence intensity (a.u.)
CCACTGGCGACCGCCACGTCGACCTGGCGTGGGACCTCATCGGAGTCACCTAGTGCAG	8920 fluorescence intensity (a.u.)
AGATTTGTGCTCTGACCCACTTCACTCACTTAGTCTCTAGCGGAGTCACCTAGTGCAG	3630 fluorescence intensity (a.u.)
AATAACCACGTATATATAACTTCTAACCCTAGTTAACAACCGGAGTCACCTAGTGCAG	3310 fluorescence intensity (a.u.)
TGCAGGGACGATCTGATGGACAGCTCGGATTCGTCCCACACGGAGTCACCTAGTGCAG	3190 fluorescence intensity (a.u.)
ACGCCGCTAGTTCTTTTCTCCAGAGCAATCTGGTCAGTTCCGGAGTCACCTAGTGCAG	59900 fluorescence intensity (a.u.)
CGAGACTGACAAGGCATTCCAGACACTTAAACAAGCACTGCGGAGTCACCTAGTGCAG	3350 fluorescence intensity (a.u.)
CCAAATAGACTCTTACTTATAAGGGTTGAGTCTAGAGTGACGGAGTCACCTAGTGCAG	6050 fluorescence intensity (a.u.)

Sequence	binding signal
GACGTTAGTGATCAGCTGGGTTAATTAATTACGTGGCTAACGGAGTCACCTAGTGCAG	7210 fluorescence intensity (a.u.)
TTGAACCAACACTATATCATACACCTAGTCACCTACTCCTCGGAGTCACCTAGTGCAG	4770 fluorescence intensity (a.u.)
CGGACGTCCCACACGCTTGGTGTCACGACGAGAGGAACCTCGGAGTCACCTAGTGCAG	3450 fluorescence intensity (a.u.)
TAGAGGCAAGCACGACCAATGAGGACATAGGGAATGGTTCCGGAGTCACCTAGTGCAG	9700 fluorescence intensity (a.u.)
GCAACCGCGACGACCGATCCACGTGGCACCACCTCATTGGCGGAGTCACCTAGTGCAG	29400 fluorescence intensity (a.u.)
ATCAAAATGGCAACAAAAGGGAGTCCAAAGTGAAAATTTTCGGAGTCACCTAGTGCAG	36100 fluorescence intensity (a.u.)
TGGATCCGGCCCTGCATGTCCGTCCTCGCCGGTGGGCGCTCGGAGTCACCTAGTGCAG	41400 fluorescence intensity (a.u.)
GGTGTGAGTGTGATGTTGCTCGTGTAATGATGCGTGTGCGCGGAGTCACCTAGTGCAG	5000 fluorescence intensity (a.u.)
CAACCAAGCAAGCGGCAGCAGAGCGCGAGTCATGCGACCCCGGAGTCACCTAGTGCAG	3180 fluorescence intensity (a.u.)
GGGGCCACATCGTCAGTGAAACGGACGGGTATAGGGTTAGCGGAGTCACCTAGTGCAG	3270 fluorescence intensity (a.u.)
CAGAATATTTTGTCAGTCACTCTTGATCACTCTAGCAACACGGAGTCACCTAGTGCAG	3980 fluorescence intensity (a.u.)
AAGCTAGCGGTCACCCAGTCAGCTCACCCCGAGACGCACCCGGAGTCACCTAGTGCAG	4400 fluorescence intensity (a.u.)
GAGAGAGAGAGGAGATAATAAAATACTCGATATTGAATTGCGGAGTCACCTAGTGCAG	42500 fluorescence intensity (a.u.)
GCCTGTGGCCCACGCCGTCAGTGGGAGTGGCGGTGTCGGGCGGAGTCACCTAGTGCAG	3960 fluorescence intensity (a.u.)
GGGCGCACCTACAGCACCAAGTGTAACCAGAGCTTACACACGGAGTCACCTAGTGCAG	3420 fluorescence intensity (a.u.)
CGCACCCGCACAGCACCACACCACCTGCCTAGCGCCAAGCCGGAGTCACCTAGTGCAG	3560 fluorescence intensity (a.u.)
TTCAAATGCCACCTAAACGCCACGTCAACCCCATAGACTACGGAGTCACCTAGTGCAG	15600 fluorescence intensity (a.u.)
GCCACGTGGGATGAAGCCTAAGTCAACATCGCCACGTCAGCGGAGTCACCTAGTGCAG	43200 fluorescence intensity (a.u.)
TGGCCGGAATCACACGCACAAGGTGCTGCGTCACCTATAACGGAGTCACCTAGTGCAG	9040 fluorescence intensity (a.u.)
TCAGAGAGCTGACAGCGTGTTCAGGCCGTTCGATTTTGGTCGGAGTCACCTAGTGCAG	5030 fluorescence intensity (a.u.)
TGCCCGGCTCGGCTACCCCGTCGCCACCGCCGTTCGTTTCCGGAGTCACCTAGTGCAG	3190 fluorescence intensity (a.u.)

Sequence	binding signal
TCCGCGGCTCCGCGCTCTCCCCTCGCCGGTGTCACCGCTCCGGAGTCACCTAGTGCAG	3390 fluorescence intensity (a.u.)
ATCACTCTACTTTGTCTGTGTCATATTATAAGCTGCTTGACGGAGTCACCTAGTGCAG	5640 fluorescence intensity (a.u.)
ACCTACTAATAACTAGTTAATTGTCTATTGTGCCCCTAGTCGGAGTCACCTAGTGCAG	13700 fluorescence intensity (a.u.)
ACTTATGATATGAAACGGAGAGAGTAGTAGATAAGATTTTCGGAGTCACCTAGTGCAG	28400 fluorescence intensity (a.u.)
GAAATTTTCAGGGTGTTACATAGATCAACTGAATTCCTTACGGAGTCACCTAGTGCAG	3550 fluorescence intensity (a.u.)
ACCAATCGCATGACGATATTCCCGCTCCCACAATCGCGTTCGGAGTCACCTAGTGCAG	3550 fluorescence intensity (a.u.)
GGCAACGCACCACGCTGCACGCGTCCGTGGTCGCCGCGAACGGAGTCACCTAGTGCAG	3150 fluorescence intensity (a.u.)
GAGATTTGATGACTGGGATGCCACATGGACACCACGACAGCGGAGTCACCTAGTGCAG	13300 fluorescence intensity (a.u.)
AGAGAGAGAGAGAGAGAGAGAGAGCTCAGGATCGACGAGACGGAGTCACCTAGTGCAG	16900 fluorescence intensity (a.u.)
TCTCCCTCTACCTCGACGTCATCAACCTCTTCCTCTCCCTCGGAGTCACCTAGTGCAG	11000 fluorescence intensity (a.u.)
TACTTAGTAGCTAGGAGCTATATTGGTTGGAAAGGAGCGCCGGAGTCACCTAGTGCAG	51200 fluorescence intensity (a.u.)
AAAATAATTAAAATAGTACGAGTAGATTCACACAAGATCTCGGAGTCACCTAGTGCAG	39900 fluorescence intensity (a.u.)
GCATAGGAAGGTGACATGGCATATCCATGTGGCGATTTTGCGGAGTCACCTAGTGCAG	7280 fluorescence intensity (a.u.)
GGGATAAAGAGAGGATGACACGTGGGACCCACATGTCAGCCGGAGTCACCTAGTGCAG	12400 fluorescence intensity (a.u.)
AACACGAAAATGAAAGGGAGGGGCTTTCCTTAGCGATTAACGGAGTCACCTAGTGCAG	3830 fluorescence intensity (a.u.)
CCGTCACGGATGACACTTATCTGTGACGGGCTATAGTTGACGGAGTCACCTAGTGCAG	4260 fluorescence intensity (a.u.)
ACTTGTCACTTGGTTCACACTAAGAGCACTTGACATATCTCGGAGTCACCTAGTGCAG	17900 fluorescence intensity (a.u.)
TGGCGCCTCTCACCGCCACGTCGCCGCCGGCGAGGTGAAACGGAGTCACCTAGTGCAG	20800 fluorescence intensity (a.u.)
CTGAAACCAACATCCAAGTCATCATGTCCAAGATGTCTCCCGGAGTCACCTAGTGCAG	6640 fluorescence intensity (a.u.)
GTAGCTGTTAAGTTCCATCTCGTCAGCAGCTGCCTGCAGACGGAGTCACCTAGTGCAG	3210 fluorescence intensity (a.u.)
GCTTTCAAAGCACTCAATTTTCCAGGTCATAACTGTTTTCCGGAGTCACCTAGTGCAG	5050 fluorescence intensity (a.u.)
